# Screening results (PubChem BioAssay)
# MPTP block: mitochondrial permeability transition pore inhibitors, primary screen, biochemical, isolated mouse mitochondria, absorbance; Ca2+ swelling absorbance, 30 min; inhibition, % at 10 µM; hit rate 1.4% among 360,000; AID 602449, 2012;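 active = inhibition of 50% or more, scaled per plate between neutral and stimulator controls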;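 note: 0% = DMSO wells given calcium and 100% = 1 mM EGTA wells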
# Mdm2 MdmX PPI: inhibitors of human Mdm2-MdmX association, primary screen, cell-based, luminescence, split luciferase, SaOS-2, uHTS. SaOS-2 split-luciferase Mdm2/MdmX complementation. hit rate 3% among 330,000. inhibition, % at 8 µM;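 active = inhibition of at least 50% at 8 µM in the primary screen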
# Beta apoptosis: inhibitors of cytokine-induced beta cell apoptosis, primary screen, luminescence; INS-1E cytokine-induced death, ATP luminescence, 48 h; percent of positive-control rescue, neutral wells zero; protection from apoptosis, % (test concentration not listed); hit rate 0.8% among 300,000;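 active = Every replicate reaches about 75%, or at least half do and their mean reaches it too, limit read from the data; inconclusive = At least half of replicates reach the limit but their mean does not; inactive = Under half of replicates reach the limit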;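 note: 0% = cytokine-treated negative control wells and 100% = positive control rescue; higher means more ATP so stronger rescue from cytokine killing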
# CSC inhib: cancer stem cell viability inhibitors, primary screen, luminescence; cancer stem cell-like cells viability; inhibition, % at 7.5 µM; hit rate 1.1% among 300,000; AID 2717, 2010; in the data active = inhibition above about 75%; inconclusive = no clear call, values can overlap the other calls; tested in HMLE shEcad cells
# Calb FLC: C. albicans growth inhibition with fluconazole, primary screen, CaCi-2 strain, Alamar Blue fluorescence. AID 1979, 2009. growth inhibition, % (no concentration beside the values). hit rate 0.57% among 300,000. C. albicans CaCi-2 (fluconazole-resistant clinical isolate) + fluconazole, 48 h;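 active = growth inhibition above about 58% in most replicates, limit read from the data, passing the limit was not always enough; inconclusive = exactly half the replicates above a set limit; inactive = most replicates below a set limit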;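 note: all wells also contain fluconazole at 8 µg/ml as a sub-toxic cotreatment; 0% = median of DMSO wells and 100% = median of geldanamycin control wells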
# Mdm2 MdmX conf: Mdm2-MdmX complex disruptors, retested hits, confirmation, luminescence, single concentration; shares compounds with Mdm2 MdmX PPI; Mdm2-MdmX binding, luminescent assay; inhibition, % at 8 µM; hit rate 55% among 10,000; in the data active = inhibition above about 40%
# Full FLuc ctr: full-length luciferase signal inhibition, confirmation, counter-screen for Mdm2/MdmX interaction inhibitor project, cell-based, single concentration, SaOS-2 | SaOS-2 full-length luciferase counterscreen, luminescence | shares compounds with Mdm2 MdmX PPI | inhibition, % at 8 µM | hit rate 77% among 6,200 | AID 504607, 2011;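 active = mean inhibition at 8 µM reaching about 37%, which flags the compound as non-specific, limit read from the data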;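 note: p53-null SaOS-2 cells with luciferase driven by a doxycycline-inducible promoter; compound on cells about two nights before reading with doxycycline added after day one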
# The depositor's hits bear a star; ? = inconclusive; nt = not tested or not shown. Shown are actives, neighbours in structure and some others; about 4.8% of the full set was active somewhere.
SMILES,MPTP block,Mdm2 MdmX PPI,Beta apoptosis,CSC inhib,Calb FLC,Mdm2 MdmX conf,Full FLuc ctr
Cc1nn(CC(=O)NCCCN2CCCCC2)c(=O)c2cc(-c3ccccc3)nn12,-1,17,0,3,3,nt,nt
Cc1ccc(NC(=O)C(Nc2ccccc2)c2ccccc2)cc1 (stereo unspecified),1,21,2,24,-6,nt,nt
CCOc1ccccc1C(=O)Oc1cc(C)[nH]c(=O)c1[N+](=O)[O-],1,-1,-5,-7,-4,nt,nt
COc1ccc(CNC(=O)C(c2ccncc2)N(C(=O)Cc2cccs2)c2ccccc2)cc1 (stereo unspecified),0,nt,nt,nt,nt,nt,nt
Cc1ccc(C)c(C(=O)CSc2nc(N)cc(=O)[nH]2)c1,1,-7,nt,-15,-6,nt,nt
N#CC1=C(N)Oc2cc(N)ccc2C1c1cc(Br)cs1 (stereo unspecified),1,58*,19,60,4,29,nt
CCc1nnc(NC(=O)c2nc(S(=O)(=O)Cc3ccccc3)ncc2Cl)s1,0,100*,-37,101*,-8,49*,6
COc1ccc2[nH]c3c(=O)n(N)c(=O)[nH]c3c2c1,-1,0,4,3,-14,nt,nt
COc1cc(-c2nnc3sc(C4CCCCC4)nn23)cc(OC)c1OC,4,57*,9,7,4,27,nt
CCc1ccc2[nH]c(=O)c(CN(Cc3ccc4c(c3)OCO4)Cc3nnnn3C3CCCC3)cc2c1,2,64*,25,1,-15,12,nt
COc1ccc2[nH]c3c(c2c1)CCN1C(=O)C(CC(=O)NCCC2=CCCCC2)C[C@H](C(=O)N2CCOCC2)[C@@]31CCC1CCCC1 (stereo partly specified),-1,36,nt,nt,nt,nt,nt
O=C1C2C(c3ccccc3)CC=CC2[C@H](c2ccc(C(F)(F)F)cc2)N1Cc1ccccc1 (stereo partly specified),-1,79*,21,?,23,43*,63*
Cc1nc(Nc2ccc(C(=O)O)cc2)nc(Nc2ccc(C(=O)O)cc2)c1[N+](=O)[O-],0,-3,-7,-9,17,nt,nt
COc1ccc(NC(=O)c2cc(-c3ccccn3)nc3c(C)cc(C)cc23)c(C)c1,0,77*,-3,1,-5,47*,104*
O=C1N/C(=N/N=C/c2ccccc2O)SC1Cc1ccc(F)cc1 (stereo unspecified),6,71*,87*,49,-10,53*,10
S=c1[nH]nc(-c2ccc(Cl)cc2)n1Cc1ccccc1,0,3,-5,-4,-2,nt,nt
CCCOc1ccc(F)cc1-c1cc(C(=O)NCc2cc(OC)cc(OC)c2)[nH]n1,0,nt,nt,nt,nt,nt,nt
COc1ccc(-c2ccc3c(c2)C2CC3CCN2C(=O)C2CCCCC2)cc1 (stereo unspecified),2,nt,nt,nt,nt,nt,nt
Cc1cccc(/C=C/c2onc(C)c2S(=O)(=O)N2CCC(C(=O)N3CCC(C)CC3)CC2)c1,0,52*,1,-18,-11,11,nt
Nc1c2c(=O)oc(-c3ccccc3)cc2nn1-c1ccccc1,1,-93,-2,31,-3,nt,nt
COC(=O)c1[nH]c2cc(OC)c(OC)cc2c1/C=N/Nc1ccccc1,4,79*,5,53,2,25,85*
Cc1csc2c(N3CCN(C(=O)NC(C)(C)C)CC3)ncnc12,18,26,3,-1,-4,nt,nt
CCCCn1nnnc1C(c1ccccc1)N1CCN(c2ccc(C)cc2)CC1 (stereo unspecified),1,nt,nt,nt,nt,nt,nt
COc1cc(CNC(=O)c2cc3ccccc3oc2=O)cc(OC)c1OC,4,-11,-4,-3,-1,nt,nt
CCOc1ccccc1C(C(=O)NCCOC)N(CCOC)C(=O)Cn1nnc2ccccc21 (stereo unspecified),1,5,-5,13,3,nt,nt
SMILES,MPTP block,Mdm2 MdmX PPI,Beta apoptosis,CSC inhib,Calb FLC,Mdm2 MdmX conf,Full FLuc ctr
C[C@@H]1C=CC(=O)O[C@@H]1c1ccc(C(F)(F)F)cc1,nt,76*,6,92*,-4,69*,9
O=C(Nc1cccc(Cl)c1)c1nc[nH]c1C(=O)NCCCCNC(=O)c1[nH]cnc1C(=O)Nc1cccc(Cl)c1,0,86*,13,nt,nt,-19,nt
CC(C)C[C@H]1CN([C@@H](Cc2ccccc2)CN2CCC[C@@H]2CN2C(=O)C(=O)NC[C@@H]2Cc2ccccc2)C(=O)C(=O)N1CCc1ccccc1,-4,nt,nt,nt,nt,nt,nt
C[C@H](NC(=O)C[C@@H]1CC[C@H]2[C@@H](COC[C@H](O)CN2Cc2ccc(C(F)(F)F)cc2)O1)c1ccccc1,3,nt,nt,nt,nt,nt,nt
Cc1ccc(NC(=O)c2nc[nH]c2C(=O)N[C@H](C)c2ccccc2)cc1,3,10,-3,22,nt,nt,nt
Cc1ccccc1-c1cc2nc(Oc3cccc(F)c3)n(C)c(=O)c2s1,0,nt,nt,nt,nt,nt,nt
CCC(=O)NC(c1ccco1)c1cc(Cl)c2cccnc2c1OC (stereo unspecified),-1,24,-2,-14,nt,nt,nt
O=C(NNC(=O)C1CCN(S(=O)(=O)c2ccccc2C(F)(F)F)CC1)c1ccccc1O,-3,53*,11,-9,-14,53*,51*
COc1cc(NC(=O)c2ccccc2Cl)c2ncccc2c1,1,57*,-1,51,-16,50*,52*
COn1c2c(c3c4nonc4ccc31)CCCC2,4,59*,-15,-21,8,47*,55*
C[C@H](NC(=O)c1[nH]cnc1C(=O)Nc1ccc(Cl)cc1)C(=O)OC(C)(C)C,1,50*,1,-24,30,30,nt
Cc1cccn2c(=O)c3cc(C(=O)NC4CCCC4)c(=N)n(CC4CCCO4)c3nc12 (stereo unspecified),0,23,7,-8,1,nt,nt
Cc1ccc(/C=N/NC(=O)c2c(C)nc3ccc(Br)cn23)cc1,-1,50*,-6,-12,-1,55*,53*
CC(C)(C)OC(=O)NCCCC[C@H](NC(=O)c1[nH]cnc1C(=O)Nc1ccc(Cl)cc1)C(=O)OC(C)(C)C,-1,56*,32,7,13,5,nt
Cc1cc(C(C)(C)C)cc(C)c1S(=O)(=O)N1CCN(C(=O)c2cc([N+](=O)[O-])c[nH]c2=O)CC1,1,13,1,-16,3,nt,nt
COc1cc2c(cc1NC(=O)c1ccc(C(C)(C)C)cc1)CCCC2,5,69*,3,58,0,74*,62*
CC(C)OCCCNC(=O)c1cc2c(=O)n(C)c3ccccc3c2n1C,0,-19,4,-5,10,nt,nt
Cc1cccc(CS(=O)(=O)c2ncc(Cl)c(C(=O)Nc3nnc(C(C)C)s3)n2)c1,0,96*,-20,107*,-1,88*,50*
Cc1cccc(C)c1NC(=O)COc1ccc2c(C)c(Cc3ccccc3)c(=O)oc2c1C,3,97*,10,1,24,11,nt
O=C(NNc1c(Cl)cc(Cl)cc1Cl)c1cccc([N+](=O)[O-])c1,17,-5,113*,21,-5,nt,nt
